Source: PubChem BioAssay
T cruzi growth-1 = T. cruzi intracellular proliferation inhibitors, primary screen, cell-based, beta-gal Tulahuen parasites, NIH3T3 host, luminescence; T. cruzi beta-gal in NIH3T3, GalScreen luminescence, 90 h; inhibition, % at 8.34 µM; hit rate 5.9% among 77,000;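 active = mean inhibition above about 93%, with at least 55% of replicates each passing it, limit read from the data, passing the limit was not always enough; inconclusive = only one of those two conditions holds; inactive = neither condition holds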
Pf Dd2 inh = P. falciparum Dd2 growth inhibitors, primary screen, SYBR Green fluorescence, single dose replicates; 72 h; active compounds read low; activity change, % at 10 µM; hit rate 2.3% among 94,000; AID 1159554, 2015; in the data active = activity change below about -80%; inconclusive = no clear call, values can overlap the other calls
C diff HTS = C. difficile growth inhibitors, primary screen, HTS. hit rate 0.25% among 86,000. Clostridium difficile clinical isolate growth, OD600, 24 h; active compounds read low. growth activity, negative = inhibition, % at 16 µg/mL (by protocol);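 active = mean growth activity at or below -80% and every replicate also at or below -80%; inconclusive = mean at or below -80% but some replicate above -80%; inactive = mean growth activity above -80%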;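 note: 0% = DMSO wells and -100% = levofloxacin 16 µg/mL wells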
T cruzi growth-2 = T. cruzi intracellular proliferation inhibitors, confirmation, cell-based, NIH3T3 host, beta-gal parasite, luminescence, cherry-pick; T. cruzi beta-gal in NIH3T3, GalScreen luminescence, 90 h; inhibition, % at 8.35 µM; hit rate 72% among 5,600; AID 651739, 2012; shares compounds with T cruzi growth-1;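 active = mean replicate inhibition above about 95% and at least 55% of replicates individually reaching it, limit read from the data; inconclusive = only one of the two criteria is met; inactive = neither criterion is met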
T cruzi growth-3 = inhibitors of intracellular T. cruzi replication, confirmation, NIH3T3 host cells, beta-gal parasites, cherry-pick, set 2; inhibition, % at 2.09 µM; shares compounds with T cruzi growth-1; hit rate 21% among 5,600; T. cruzi beta-gal in NIH3T3, GalScreen luminescence, 90 h;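 active = mean inhibition above about 95%, with at least 55% of replicates also reaching it, limit read from the data; inconclusive = meets just one of the two conditions; inactive = meets neither condition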;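 note: plate controls were neutral control median for no effect and positive control median for full effect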
3T3 cytotox = cytotoxicity in mouse NIH/3T3 fibroblasts, confirmation, cytotoxicity control for T. cruzi proliferation inhibitor project, cell-based, cherry-pick, single point | shares compounds with T cruzi growth-1 | NIH/3T3 viability, CellTiter-Glo ATP luminescence, 90 h | cytotoxicity (signal decrease), % at 8.35 µM | hit rate 14% among 5,600;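 active = mean signal decrease across replicates above about 35% based on untreated-well scatter, with enough replicates individually passing, limit read from the data; inconclusive = no rule stated though some were filed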;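 note: 0% = median of neutral control wells and 100% = median of positive control wells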
3T3 cytotox 2 = NIH/3T3 fibroblast cytotoxicity, confirmation, cytotoxicity control, cell-based, cherry-pick, single point, set 2. NIH/3T3 viability, CellTiter-Glo ATP luminescence, 90 h. hit rate 56% among 5,600. shares compounds with T cruzi growth-1. inhibition, % at 24.9 µM;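 active = mean loss of cell viability signal at or above a set limit, and enough replicates individually reaching it; inconclusive = meets only the mean limit or only the replicate share; inactive = meets neither condition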;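 note: 0% = median of neutral control wells and 100% = median of positive control wells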
An asterisk follows results filed as active; ? = inconclusive; . = no result given. Shown are actives, neighbours in structure and some others; about 6.8% of the full set was active somewhere.

SMILES	T cruzi growth-1	Pf Dd2 inh	C diff HTS	T cruzi growth-2	T cruzi growth-3	3T3 cytotox	3T3 cytotox 2
C[C@@H]1CN([C@@H](C)CO)C(=O)CCCn2cc(nn2)CO[C@@H]1CN(C)C(=O)Nc1cccc(C(F)(F)F)c1	152*	1	-5	-26	6	12	-3
COCC(=O)N(C)C[C@H]1Oc2cc(C#CC3CCCC3)ccc2S(=O)(=O)N([C@@H](C)CO)C[C@H]1C	5	3	.	.	.	.	.
O=C(Nc1ccc(C(F)(F)F)cc1)N[C@H]1CC[C@H](CCNC(=O)c2ccccc2F)O[C@H]1CO	5	-12	1	.	.	.	.
Cc1noc(C)c1S(=O)(=O)Nc1ccc2c(c1)C(=O)N([C@@H](C)CO)C[C@@H](C)[C@@H](CN(C)Cc1ccc(C(F)(F)F)cc1)OCCCC[C@H](C)O2	103*	-48	.	89	110*	0	60*
CCCN1C[C@@H](C)[C@H](OC)CN(C)C(=O)c2ccc(NC(=O)Nc3ccccc3F)cc2OC[C@@H]1C	21	-44	.	.	.	.	.
Cc1cccc(-c2ccc([C@H]3[C@@H](CO)N4CCCCN(Cc5ccncc5)C[C@@H]34)cc2)c1	103*	-2	-2	111*	68	25	105*
O=C(Cc1ccccc1)N1CC[C@@H]2[C@H]1c1cc(C#Cc3ccccc3)ccc1N[C@@H]2CO	105*	-40	-1	89	61	-1	106*
COc1ccc(S(=O)(=O)N2CC3(CN(Cc4ccncc4)[C@@H](CO)c4[nH]c5cc(OC)ccc5c43)C2)cc1	.	66	.	.	.	.	.
C[C@@H]1CN([C@@H](C)CO)C(=O)c2cc(C3=CCCCC3)cnc2O[C@@H]1CN(C)Cc1ccccn1	.	-10	11	.	.	.	.
Cc1cccc(-c2ccc([C@@H]3[C@@H](CO)N4CCCCN(Cc5ccncc5)C[C@@H]34)cc2)c1	71	4	-9	.	.	.	.
C[C@H](CO)N1C[C@H](C)[C@@H](CN(C)Cc2ccccn2)Oc2cc(C#C[C@@H](C)O)ccc2S1(=O)=O	-8	-28	6	.	.	.	.
C[C@@H]1CN([C@@H](C)CO)C(=O)c2cc(NC(=O)Nc3cccc4ccccc34)ccc2O[C@@H](C)CCCCO[C@H]1CN(C)C	99*	33	0	40	-48	-1	-15
C[C@H]1CN([C@@H](C)CO)C(=O)c2cc(C#Cc3ccccn3)cnc2O[C@@H]1CN(C)Cc1cccnc1	71	-10	2	.	.	.	.
O=C(Cc1ccccc1)N[C@@H]1C=C[C@@H](CC(=O)N2CCOCC2)O[C@@H]1CO	8	2	.	.	.	.	.
O=C(Nc1ccc2c(c1)[C@@H]1C[C@H](CC(=O)N3CCCCC3)O[C@@H](CO)[C@@H]1O2)c1ccc2c(c1)OCO2	41	-16	-5	.	.	.	.
N#C[C@H]1[C@H](c2ccc(C#Cc3ccccc3F)cc2)[C@H](CO)N1C(=O)C1CCC1	55	-32	-9	.	.	.	.
Cc1ccc(-c2ccc3c(c2)O[C@H](CN(C)C(=O)NC(C)C)[C@@H](C)CN([C@@H](C)CO)S3(=O)=O)cc1	27	-12	-8	.	.	.	.
C[C@@H]1CN([C@H](C)CO)C(=O)Cc2cc(NC(=O)Nc3ccc(F)cc3)ccc2O[C@H]1CN(C)C	.	12	4	.	.	.	.
O=C(C[C@@H]1CC[C@@H]2[C@H](COC[C@H](O)CN2CC2CCCCC2)O1)NCc1ccc(F)cc1	?	.	-1	31	-19	-6	16
Cc1noc(C)c1S(=O)(=O)Nc1ccc2c(c1)C(=O)N([C@@H](C)CO)C[C@H](C)[C@H](CN(C)Cc1ccc(C(F)(F)F)cc1)OCCCC[C@@H](C)O2	101*	-47	-5	104*	86	-4	3
C[C@H]1CCCCO[C@@H](CN(C)C(=O)c2ccncc2)[C@@H](C)CN([C@@H](C)CO)C(=O)c2cc(NS(=O)(=O)c3ccc(Cl)cc3)ccc2O1	34	-58	.	.	.	.	.
C[C@H](CO)N1C[C@H](C)[C@@H](CN(C)S(=O)(=O)c2ccc(F)cc2)OCCCC[C@H](C)Oc2ccc(NC(=O)C3CCCCC3)cc2C1=O	66	-62	0	.	.	.	.
COc1ccc(S(=O)(=O)N(C)C[C@H]2OCCCC[C@H](C)Oc3ccc(NC(=O)NC4CCCCC4)cc3C(=O)N([C@H](C)CO)C[C@@H]2C)cc1	104*	-64	-1	112*	7	0	2
Cc1cccc(-c2ccc([C@H]3[C@@H](CO)N4CCCCN(S(=O)(=O)c5cn(C)cn5)C[C@H]34)cc2)c1	75	11	-5	.	.	.	.
CC(=O)N1CCCCN2[C@H](C1)[C@@H](c1ccc(-c3cccc(C)c3)cc1)[C@@H]2CO	14	-29	-6	.	.	.	.
SMILES	T cruzi growth-1	Pf Dd2 inh	C diff HTS	T cruzi growth-2	T cruzi growth-3	3T3 cytotox	3T3 cytotox 2
C[C@@H]1CN([C@H](C)CO)C(=O)c2cc(NS(=O)(=O)c3ccc(Cl)cc3)ccc2O[C@@H](C)CCCCO[C@H]1CN(C)S(=O)(=O)c1cccs1	94	-26	1	.	.	.	.
C[C@H]1CN([C@@H](C)CO)S(=O)(=O)c2ccc(/C=C/c3ccccc3)cc2O[C@H]1CN(C)C(=O)NC1CCCC1	102*	-66	-2	99*	73	34	102*
COc1ccc(-c2ccc([C@H]3[C@@H](CO)N4C(=O)CN(C(=O)C5CCCC5)C[C@H]34)cc2)cc1	.	-64	-7	.	.	.	.
C[C@H]1CN([C@@H](C)CO)S(=O)(=O)c2ccc(C#Cc3cccc(F)c3)cc2O[C@H]1CN(C)S(=O)(=O)c1cn(C)cn1	96*	-69	2	97*	47	25	29*
COc1ccc(CN2C[C@@H](C)[C@@H](OC)CN(C)C(=O)c3cc(NC(C)=O)ccc3OC[C@@H]2C)cc1	-34	11	.	.	.	.	.
CCC(=O)N(C)C[C@H]1Oc2cc(C#CCC(C)C)ccc2S(=O)(=O)N([C@@H](C)CO)C[C@@H]1C	87	-23	-14	.	.	.	.
CC=Cc1ccc2n(c1=O)C[C@@H]1[C@@H](CO)[C@H](C(=O)NCc3ccccc3Cl)N(S(C)(=O)=O)[C@H]21 (mixture of isomers)	98*	.	-5	81	8	-13	2
CCCC#Cc1ccc2c(c1)O[C@H](CN(C)C(=O)c1ccccc1)[C@H](C)CN([C@H](C)CO)S2(=O)=O	98*	-66	4	107*	81	-3	58*
C[C@@H]1CN([C@@H](C)CO)S(=O)(=O)c2ccc(C#CC3CC3)cc2O[C@@H]1CN(C)C(=O)c1ccccn1	24	-29	0	.	.	.	.
CN1C(=O)c2cc(NC(=O)c3ccc(C(F)(F)F)cc3)ccc2OC[C@H]2O[C@H](CC(=O)NC3Cc4ccccc4C3)CC[C@H]21	77	-27	.	.	.	.	.
